The panel holds about 83,000 compounds, 20% with a hit somewhere; the sample as a whole holds those more often.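 Growth was measured after 48 h exposure to one concentration of compound in 96-well plates. Values under 10 count as active.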 Unmarked numbers belong to inactive results. Active and inactive are the calls of the source.
Legend:
Test in all cases: NCI-60 one-dose screen, 48 h (100 = growth as untreated, 0 = no growth, -100 = all killed)
[1] = test system: DU-145 prostate; conditions: 10 µM unless noted
[2] = test system: K-562 leukemia; conditions: 10 µM unless noted
[3] = test system: MALME-3M melanoma; conditions: 10 µM unless noted
[4] = test system: MDA-MB-231 breast; conditions: 10 µM unless noted
[5] = test system: RXF 393 renal; conditions: 10 µM unless noted
[6] = test system: SF-268 CNS; conditions: 10 µM unless noted
[7] = test system: SF-295 CNS; conditions: 10 µM unless noted
[8] = test system: SF-539 CNS; conditions: 10 µM unless noted
[9] = test system: UACC-257 melanoma; conditions: 10 µM unless noted
[10] = test system: M14 melanoma; conditions: 10 µM unless noted
[11] = test system: HCT-15 colon; conditions: 10 µM unless noted
[12] = test system: HT29 colon; conditions: 10 µM unless noted
[13] = test system: SNB-75 CNS; conditions: 10 µM unless noted
[14] = test system: U251 CNS; conditions: 10 µM unless noted
[15] = test system: PC-3 prostate; conditions: 10 µM unless noted
[16] = test system: SK-MEL-5 melanoma; conditions: 10 µM unless noted
[17] = test system: UACC-62 melanoma; conditions: 10 µM unless noted
[18] = test system: LOX IMVI melanoma; conditions: 10 µM
[19] = test system: SK-MEL-28 melanoma; conditions: 10 µM unless noted
[20] = test system: SNB-19 CNS; conditions: 10 µM unless noted

Structure (SMILES) | growth [1] | growth [2] | growth [3] | growth [4] [%] | growth [5] | growth [6] | growth [7] | growth [8] | growth [9] | growth [10] | growth [11] | growth [12] | growth [13] | growth [14] | growth [15] | growth [16] [%] | growth [17] | growth [18] | growth [19] [%] | growth [20] [%]
c1csc(-c2[nH]nc3c2CCc2ccccc2-3)c1 | 103% | 114% | 79.3% | 37.2 | 94.7% | 101% | 91.7% | 82.1% | 98.6% | 107% | 30.7% | 92.4% | 55.6% | 78.1% | 81.7% | 84.8 | 90% | 97.5% | 104 | 
C/C(=N/NC(N)=S)c1ccc(C)cc1 | 100% | 58% | 102% | 97.4 | 97.4% | 98.7% | 93.3% | 100% | 89.2% | 82.7% | 79.9% | 55.8% | 92.9% | 84.9% | 90.6% |  | 103% | 108% | 111 | 
O=C(c1ccccc1)C(O)C(Br)(CBr)c1ccccc1 (stereo unspecified) | 87.1% | 50.8% | 99.9% | 91.6 | 105% | 98.8% | 103% | 107% | 72.5% | 82.6% | 86.5% |  | 99.5% | 81.7% | 70.2% | 85.6 | 65.3% | 46.6% | 101 | 90.5
CC1(C)CCCC2=C1C(=O)N(SC(Cl)(Cl)Cl)C2=O | 102% | 43.1% | 75.9% | 95.9 | 90% | 103% | 84.5% | 95.9% | 97.2% | 93.6% | 85.9% | 93.5% | 96.9% | 93.8% | 89.5% | 98 | 96.1% | 83.9% | 99.4 | 
O=C(Nc1cccc(C(F)(F)F)c1)Oc1ccc(Cl)c2cccnc12 | 39.6% | 16.2% | -2.66% (active) | 22.7 | 68.6% | 15.1% | 4.11% (active) | 50.9% | -60% (active) | 24.9% | 2.21% (active) | 74.3% | 65.9% | 9% (active) | -40.1% (active) | 34 | 32.4% | 2.8% (active) | 58.3 | 
N#CCc1cccc2ccccc12 | 123% | 103% | 110% | 103 | 114% | 116% | 123% | 101% | 105% | 109% | 100% | 96% |  | 108% | 90.9% | 104 | 111% | 108% | 94.7 | 110
NCCCN(CCCN)CCCNCc1c2ccccc2c(CNCCCN(CCCN)CCCN)c2ccccc12 | 100% | 83.3% | 51.7% | 102 | 98.4% | 88.7% | 100% | 91.8% | 93.2% | 98.8% | 110% | 91.9% | 104% | 115% | 90.8% | 98.6 | 98.2% | 99.8% | 106 | 
CCCCCC/C=C1\CCC(CN2CCCC2)C1=O (stereo unspecified) | 107% | 57.3% | 119% | 102 | 95.6% | 102% | 111% | 114% | 92.1% | 93.3% | 77.1% | 120% | 90.9% |  | 89.7% | 96.9 | 99.2% | 59.8% | 114 | 92.6
CCN(CC)CCNC(Cc1ccccc1)c1ccc(OCc2ccccc2)cc1 (stereo unspecified) | 98.5% | 14.9% | 88.6% | 50 | 63.4% | 84.5% | 74.5% | 57% | -40.7% (active) | -29.6% (active) | 30.4% | 15.4% | 71.4% |  | 56.8% | 72.8 | -50.8% (active) | 58.6% | 62.5 | 89.3
O=[N+]([O-])c1ccc(Oc2ccccc2Cl)c([N+](=O)[O-])c1 | 89% | 17.4% | 85.5% | 75.5 | 86.7% | 84.9% | 102% | 94.6% | 89.8% | 86.2% | 77% | 90.2% | 83.2% | 88.4% | 97.1% | 95.1 |  | 44.2% | 103 | 
Cc1cc(Br)c2nsnc2c1[N+](=O)[O-] | 18.9% | 22.7% | 82.4% | 30 | 48.2% | 32.3% | 33.8% | 9.73% (active) | 66.9% | 3.57% (active) | 27.4% |  | 50.1% | 36.9% | 49% | 54.1 | 56.5% | 8.37% (active) | 63.3 | 52.9
CCC(=O)c1cc([N+](=O)[O-])c(Br)s1 | 105% | 44.5% | 90.5% | 103 | 91% | 96.6% | 103% | 88.5% | 96.5% | 71.6% | 61% | 41.6% | 95.7% |  | 101% | 98.9 | 105% | -41.2% (active) | 110 | 99.8
CCCCCCCCCCCCCCCC[N+]1(C)CCCC1c1cccnc1 (stereo unspecified) | 52.1% | 36.3% | 64.7% | 30.8 | 45.3% | 29.6% | 42.2% | 33.3% | 75.9% | 17.9% | 77.9% | 15.1% | 37.1% |  | 8.08% (active) | 43.9 | 50.6% | 49.2% | 97 | 
COc1cc(-c2ccc(-[n+]3nc(-c4ccc([N+](=O)[O-])cc4)nn3-c3ccc([N+](=O)[O-])cc3)c(OC)c2)ccc1-[n+]1nc(-c2ccc([N+](=O)[O-])cc2)nn1-c1ccc([N+](=O)[O-])cc1 | -32.7% (active) | 3.89% (active) | -44.6% (active) | 51.4 | -39.9% (active) | -33.9% (active) | -30.7% (active) | -66.4% (active) | -42.5% (active) | 58.3% | 29.7% | -6.65% (active) | -35.8% (active) | 43.9% | 47.9% | 47.4 | 85.9% | -75.5% (active) | 73.1 | 
CCOC(=O)c1cc(CC)sc1NC(=O)CC(C)=O | 48.2% | 21.8% | 62.2% | 54.9 | 61.7% | 60.1% | 43.2% | 56.1% | 95.6% | 88.6% | 19.9% | 47.8% | 44.8% | 34.7% | 36.2% | 54.3 | 60.4% |  | 96.7 | 
S=C(S)OCN1CCOCC1 | 86% | 77.3% | 87.5% | 116 | 107% | 97.9% | 95.6% | 101% | 42.6% | 77.4% | 91.3% | 19.7% |  | 40.9% | 89.6% | 101 | 98.8% | 63.4% |  | 103
CC(=O)c1c(O)c(C)c(O)c2c1OC1=CC(=O)C(C(C)=O)C(=O)C12C (stereo unspecified) | 107% | 68.9% | 79.4% | 96.3 | 105% | 88.9% | 16.7% | 98% | 97.8% | 67.6% | 84.4% |  |  | 74.9% | 45.3% | 90.9 | 62.8% |  | 84.4 | 96.9
